# Results filed as inconclusive are left out. A call without a number means that no potency is given here. Activity calls are given as the source filed them. Unless noted, calls follow the shape of the full dose curve.
# Legend:
# [1] = molecular target: Atrial natriuretic peptide receptor 1 (Homo sapiens) (UniProt P16066); test: Natriuretic polypeptide receptor (hNpr1) antagonism - Pilot CMLD screen (AID 1347052);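 also: HEK293 cells with hNpr1 stimulated by hNppA peptide at 0.1 nM; cGMP level read as GloSensor luciferase luminescence after agonist stimulation; series mostly up to about 9.2 µM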
# [2] = P-glycoprotein substrates identified in KB-8-5-11 adenocarcinoma cell line, qHTS therapeutic library screen (AID 1346987; active = well fitted inhibition curve with a large enough effect; also: series mostly up to about 44 µM; nearly all actives have a fitted effect of over 65% in size)
# Summary of the method: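 Steps: plate 500 KB-8-5-11 cells/well in DMEM + 10% FCS (colchicine removed); pin compounds in dose-response; incubate 72 h, 37 degree C, 5% CO2; add CellTiter-Glo, 5 min; read luminescence.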
# [3] = molecular target: Glutathione peroxidase 1 (Homo sapiens) (UniProt P07203); test: Primary qHTS Assay for Inhibitors of Recombinant Selenoprotein Glutathione Peroxidase 1 (GPX1) (AID 1845191; active = well fitted inhibition curve with a large enough effect; also: nearly all actives have a fitted effect of over 65% in size)
# Summary of the method: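 10 nM GPX1 + cpd, 30 min RT; start w/ 1 mM GSH, 0.5 mM cumene hydroperoxide, 0.5 mM NADPH, 100 nM GR, 0.01% BSA; buffer 50 mM Tris-HCl pH 7.5, 2 mM EDTA, 150 mM NaCl; Fl 340/450, 0 & 15 min.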
# Atrial natriuretic peptide receptor 1 (Homo sapiens), sequence (P16066 whole entry, looked up): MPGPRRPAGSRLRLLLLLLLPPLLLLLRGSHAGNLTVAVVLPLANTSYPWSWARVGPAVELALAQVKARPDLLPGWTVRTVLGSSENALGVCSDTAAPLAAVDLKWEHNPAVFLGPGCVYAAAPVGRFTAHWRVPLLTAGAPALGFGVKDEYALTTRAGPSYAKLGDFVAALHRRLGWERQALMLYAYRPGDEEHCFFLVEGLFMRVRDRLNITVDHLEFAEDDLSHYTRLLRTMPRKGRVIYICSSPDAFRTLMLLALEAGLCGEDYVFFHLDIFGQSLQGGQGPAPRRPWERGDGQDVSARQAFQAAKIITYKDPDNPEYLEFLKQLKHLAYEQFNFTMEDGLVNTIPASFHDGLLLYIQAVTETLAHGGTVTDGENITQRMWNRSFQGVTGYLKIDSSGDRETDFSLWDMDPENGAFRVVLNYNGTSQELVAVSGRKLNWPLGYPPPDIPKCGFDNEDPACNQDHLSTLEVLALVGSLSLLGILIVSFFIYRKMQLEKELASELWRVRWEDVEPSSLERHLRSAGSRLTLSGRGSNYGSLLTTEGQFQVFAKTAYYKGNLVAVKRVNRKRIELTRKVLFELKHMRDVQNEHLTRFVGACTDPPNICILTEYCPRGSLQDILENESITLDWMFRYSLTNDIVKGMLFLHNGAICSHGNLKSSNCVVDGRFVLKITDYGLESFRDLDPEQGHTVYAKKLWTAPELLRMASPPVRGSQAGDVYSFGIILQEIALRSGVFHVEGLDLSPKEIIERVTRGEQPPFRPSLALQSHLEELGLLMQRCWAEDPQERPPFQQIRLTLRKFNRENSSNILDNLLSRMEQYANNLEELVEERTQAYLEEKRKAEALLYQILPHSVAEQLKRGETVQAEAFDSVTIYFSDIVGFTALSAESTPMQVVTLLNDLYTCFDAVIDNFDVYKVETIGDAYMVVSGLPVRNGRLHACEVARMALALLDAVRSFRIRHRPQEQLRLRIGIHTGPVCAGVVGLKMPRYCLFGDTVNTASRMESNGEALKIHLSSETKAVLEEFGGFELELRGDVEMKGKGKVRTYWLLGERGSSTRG
# Glutathione peroxidase 1 (Homo sapiens), sequence (P07203 whole entry, looked up): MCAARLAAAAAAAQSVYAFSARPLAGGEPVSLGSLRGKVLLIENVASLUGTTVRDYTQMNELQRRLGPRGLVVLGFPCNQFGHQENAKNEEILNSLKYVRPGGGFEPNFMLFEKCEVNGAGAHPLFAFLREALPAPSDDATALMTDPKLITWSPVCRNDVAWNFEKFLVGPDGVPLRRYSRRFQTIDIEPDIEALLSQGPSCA
smiles,measurement,setting,value
COC(=O)C1=C(C(=O)OC)[C@@H]2N(C)c3ccc(OC)cc3[C@@]23C[C@@H](C(=O)OC)N(C(=O)NC(C)(C)C)C3=N1,Potency,[1],inactive
CNC(=O)c1ccc(-c2cnc3cnc(C(=O)N(C)c4ccc(Cl)cc4)cn23)cc1,Potency,[2],inactive
same,Potency,[3],inactive
COC(=O)C1=C(C)N(Cc2ccccc2)C(=NCCc2cccs2)NC1c1cccc(C(F)(F)F)c1 (stereo unspecified),Potency,[1],inactive
CCOC(=O)CN1C(=O)[C@@]2(CC(C)=CC[C@@H](COc3ccccc3)O2)c2ccccc21,Potency,[1],inactive
COC(=O)c1ccc(CN2C(=O)[C@@]3(CC(C)=CC[C@@H](COc4ccccc4)O3)c3ccccc32)cc1,Potency,[1],inactive

# From PubChem BioAssay (NCATS)
